Source: PubChem
L major viab: reduces viability of Leishmania major promastigotes; resazurin fluorescence viability; inhibition, % at 10 µM; actives 9% (n = 200,000); AID 1063; in the data active = inhibition above about 50%;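 also: promastigotes grown with compound for 44 hours at 28 °C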
RAM network inh: blocks the yeast RAM network. S. cerevisiae dse1pr::URA3 reporter, 5-FOA growth OD615, 2 d; analog-sensitive cbk1-as2 kinase mutant strain. inhibition, % at 50 µM. actives 1.8% (n = 190,000). AID 868;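 active = inhibition above a set limit, 3 SD over mean compound inhibition, cut at about 8.4% in these data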;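 also: 0% = DMSO-only wells with no growth and 100% = 10 µM 1-NA-PP1 full growth; inhibition rescues growth on 5-FOA so higher OD means more RAM inhibition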
WT yeast gro inh: growth inhibition of WT yeast, mitochondrial fusion screen. actives 2.1% (n = 190,000). inhibition, % at 10 µM. mitochondrial fusion phenotypic screen, WT strain; in the data active = inhibition above about 58%; tested in S. cerevisiae
CHOP inh: blocks CHOP induction under ER stress. AID 2732. actives 3.8% (n = 220,000). CHO-K1 CHOP-promoter luciferase, tunicamycin-induced, 15-18 h. inhibition, % at 10 µM;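 active = compounds that reduced the stress-induced luciferase reporter signal by more than about 70% of percent inhibition, limit read from the data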;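 also: 0% = tunicamycin plus vehicle and 100% = wells without tunicamycin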
Active calls of the source: *; . = not tested or not shown. An excerpt weighted towards active compounds, which were near 13% of everything screened.

SMILES	L major viab	RAM network inh	WT yeast gro inh	CHOP inh
O=c1cc(Nc2ccc3c(c2)OCO3)[nH]c(=O)n1-c1ccc(Br)cc1	99.2*	2.2	0.9	76.6*
CC(C)OC(=O)c1c(NC(=O)CCC(=O)O)sc2c1CCCCC2	-6.8	8.5*	11.4	7.7
O=C(OC(c1ccccc1)c1nccc2ccccc12)c1cc([N+](=O)[O-])cc([N+](=O)[O-])c1 (stereo unspecified)	97.9*	3.5	55.7	51.6
COc1ccc(N2CCN(CCCNS(=O)(=O)c3ccc4c(c3)oc(=O)n4C)CC2)cc1	-8.3	0.7	11.3	20.1
CC(C)CCN(CCC(C)C)C(CO)(CO)CO	-0.1	1.0	-12.7	2.8
Cc1ccccc1NC(=O)CN1C(=S)NC(C)(C)CC1C (stereo unspecified)	52.7*	1.8	17.3	-2.3
O=C(CS)Nc1ccc2ccccc2c1	.	.	.	24.9
O=C(CSCCN1C(=O)c2ccccc2C1=O)Nc1ccc2ccccc2c1	-2.0	9.2*	-7.5	9.6
S=c1[nH]nc(C2CCCCC2)o1	-6.2	-0.3	-1.1	6.9
O=C(COc1ccc(Cl)cc1Cl)NCCCN1CCOCC1	94.0*	0.7	19.3	58.0
CCc1nnc(NS(=O)(=O)c2ccc(NC(=S)NC(=O)c3ccc(OC)cc3)cc2)s1	55.0*	7.5	6.4	-20.2
Cc1cccn2cc(CSc3nnc(Nc4ccc(C(C)C)cc4)s3)nc12	28.1	-1.3	67.8*	-4.0
CCCS(=O)(=O)c1nnnn1-c1cccc(OC)c1	100.1*	-0.9	75.9*	.
CC(CCc1ccccc1)NC(=O)C(Cc1ccccc1)NS(=O)(=O)c1cccs1 (stereo unspecified)	88.7*	0.6	24.4	56.9
CS(=O)(=O)N1CCN(c2ncnc3c2cnn3-c2ccccc2)CC1	-6.7	0.6	-19.4	-11.6
Cc1ccc(C)c2nc(SCC(=O)NCc3cccs3)c(C#N)cc12	-4.8	7.4	13.8	34.3
O=C(CNc1cc(S(=O)(=O)N2CCCC2)ccc1OCC(F)(F)F)Nc1cccc(C(F)(F)F)c1	95.1*	3.1	-1.6	58.4
Cc1ccc(NC(=O)c2c(C(F)(F)F)nn(C)c2SCc2ccc(Cl)cc2)cc1C	3.5	11.4*	-1.0	54.0
Cc1cc(C)cc(NC(=O)Cn2c(=O)oc3cc(S(=O)(=O)N4CCC(C)CC4)ccc32)c1	-13.3	0.6	7.0	71.9*
C=CCN=C1NN=C(c2cc(C)n(CCOC)c2C)CS1	2.2	-0.1	4.7	79.9*
c1ccc(N2CCN(c3nc(NCc4ccco4)c4ccccc4n3)CC2)cc1	97.9*	1.5	-7.8	62.8
CSc1ccc(/C=N/NC(=O)c2ccccc2Cl)cc1	4.0	2.6	-7.6	-18.7
COc1ccc(Cn2c(O)c(C=Nc3ccc(C)cc3)c3ccccc3c2=O)cc1	92.3*	7.3	-2.6	52.4
Cc1cc(Br)ccc1SCC(=O)OCC(=O)NCc1ccco1	.	.	.	15.2
O=C1CSC(c2cccc([N+](=O)[O-])c2)N1CCN1CCCCC1 (stereo unspecified)	85.4*	0.8	-3.1	-11.3
SMILES	L major viab	RAM network inh	WT yeast gro inh	CHOP inh
Cc1cccc(S(=O)(=O)Nc2ccc(-c3cn4ccccc4n3)cc2)c1	4.9	0.6	1.1	20.7
CCCCCCCC(=O)NNC(=O)c1c(O)c2ccccc2[nH]c1=O	.	.	.	70.5*
COc1ccc(-c2[nH]c(-c3ccc(SC)cc3)nc2SCC(=O)Nc2nccs2)cc1	95.5*	3.4	19.4	76.6*
O=c1[nH][nH]c(-c2ccccc2O)c1C(C[N+](=O)[O-])c1ccccc1 (stereo unspecified)	98.3*	1.6	-6.1	4.3
CC1=CC2=NC(=O)/C(=C/c3cccs3)C(=N)N2O1	.	.	.	2.4
Cn1nc(C(C)(C)C)cc1C(=O)Sc1cccc(Br)c1	.	.	.	5.3
N#CCCN1CCCc2cc(N=Nc3ccc(C(F)(F)F)cc3)ccc21	.	.	.	-18.4
CCCC(Oc1ccc(Br)cc1)c1nc2c3cc(OC)c(OC)cc3nc(=S)n2[nH]1 (stereo unspecified)	96.8*	1.1	44.5	-50.7
O=C(NC(C(=O)N/N=C/c1ccccc1)c1n[nH]c(=O)c2ccccc12)c1ccccc1 (stereo unspecified)	10.4	1.1	-10.4	-57.7
CCn1cc(CNC(=O)c2c(-c3c(Cl)cccc3Cl)noc2C)c(C)n1	-3.1	1.5	11.1	-40.0
CCOC(=O)C1CCN(Cc2cn(C)nc2-c2ccc(Oc3ccccc3)cc2)CC1	78.8*	1.5	27.0	-7.6
N#CCOC(=O)/C=C/c1ccc2c(c1)OCO2	-0.2	3.1	-12.5	-1.0
COc1ccccc1C(=O)C1CCCN(C(=O)c2ccccn2)C1 (stereo unspecified)	-3.8	0.0	5.4	18.6
N#Cc1ccc(CO/N=C/c2ccccc2)cc1	-0.9	-0.4	2.3	15.0
Cc1nc(NS(=O)(=O)c2ccc(Cl)s2)c2c3c(sc2n1)CCCC3	.	.	.	-8.2
Cc1ccc(Cl)cc1NC(=S)N(Cc1cccnc1)Cc1ccccc1Cl	98.6*	0.0	26.7	18.0
COc1cc(-c2nc(CN3CCCCC3CCNC(C)=O)c(C)o2)ccc1F (stereo unspecified)	.	.	.	-21.2
CCCCC(=O)Nc1ccccc1C(C)C	-4.8	-0.8	-15.8	6.1
Cn1c(SCC(=O)N2CCCC2=O)nnc1-c1ccccc1F	-8.1	0.1	-1.5	-9.7
CC1CCN(S(=O)(=O)c2ccc(NC(=O)Cc3cccs3)cc2)CC1	89.2*	9.1*	9.5	-1.1
CS(=O)(=O)N1CCc2cc(NC(=O)c3ccc(Cl)cc3Cl)ccc21	-0.6	4.3	17.1	-23.0
Cc1ccc(Sc2nc([N+](=O)[O-])nn2C)cc1	17.4	-0.2	-1.0	-7.3
COc1ccc(C(=O)NN=C(Cc2ccccc2)Cc2ccccc2)cc1OC	51.0*	-1.1	-2.9	5.1
CC(Oc1ccc(Cl)cc1)c1ccnn1S(=O)(=O)c1ccc(Cl)cc1 (stereo unspecified)	3.4	3.2	49.3	66.5
Cc1cc(C)c(S(=O)(=O)Nc2cc(SCC(=O)O)c(O)c3ccccc23)cc1C	99.3*	4.2	35.8	-2.6
Cc1cc(Cl)ccc1Oc1ccccc1C(=O)CC#N	18.2	-0.1	45.3	46.5
COc1ccccc1-c1cc(SC)c(C#N)c(=O)o1	-2.5	9.3*	-5.4	93.8*
CN(/N=C/c1ccc(O)cc1O)c1ncc(C(F)(F)F)cc1Cl	.	.	.	29.9
C=CCN=C(NC#N)SC	.	.	.	1.8
Cc1ccc(C(=O)NNC(=O)c2cccc(S(=O)(=O)N3CCN(c4ccccc4)CC3)c2)cc1	-11.6	3.6	-14.1	25.1
